Results on 37 compounds are retold here after PubChem BioAssay AID1345085 (National Center for Advancing Translational Sciences (NCATS), 2018).

Results filed as inconclusive are left out. Unmarked numbers belong to inactive results. Active and inactive are the calls of the source. Calls follow the shape of the dose curve; as a rule, active = well fitted cell-killing curve with a large enough effect; inconclusive = small, poorly fitted or top-dose-only effect, or effect the other way; inactive = no such curve, though single readings can be large or run the other way. *1 amine or outer side, *2 acyl side, *3 side chain or, on linkers, in order; H or OH if unused. Where a SMILES comes first, the peptide text is derived from it. Bridges are numbered along the chain shown (N, C = ends). Roman numbers before positions name the chains, in order. [ ]: non-standard residue; d: D form. Actinocin(9to1) = Cc1c2oc3c(C)ccc(C(=O)[*:1])c3nc-2c(C(=O)[*:2])c(N)c1=O; NMeV = CN[C@H](C(=O)O)C(C)C; Sar = CNCC(=O)O
% is scaled to controls: 0 for no effect and ±100 for the full control effect; potency is read from the fitted curve at half-maximal effect.

The test system of this experiment is HeLa. The experiment in a line: Confirmatory qHTS for gynecologic anti-cancer compounds from libraries of approved drugs and bioactive compounds. Also: nearly all actives have a fitted effect of over 55% in size. The following applies: gynecologic cancer cell panel viability, ATPlite luminescence, 48 h; series mostly up to 57.6 µM; activity change, negative = viability loss: at the top concentration. The method in brief: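 1,000 cells/well; 16 h pre-incubation 37 C, 5% CO2; pin-transferred cpd in DMSO, 11 conc (1:3), 57.5 uM–0.977 nM; 48 h; ATPlite, 15 min RT; luminescence → IC50.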
Regarding `COCCOc1ccc2c(c1)ncn2-c1ccc2cccc(N3CCC(N)CC3)c2n1`, the Potency is 12.2 µM (active).
As to `CN(C)CC/C=C1\c2ccccc2COc2ccccc21`, the “activity change, negative = viability loss” value was -17.2%.
For the compound `COc1cc2nccc(Oc3ccc(NC(=O)C4(C(=O)Nc5ccc(F)cc5)CC4)cc3)c2cc1OC`, the Potency is 13.7 µM (active).
The same measure, in the same setting: the figure for `CC1=C(/C=C/C(C)=C/C=C/C(C)=C/C(=O)Nc2ccc(O)cc2)C(C)(C)CCC1` is 24.3 µM (active).
Regarding `CN1C2CCC1CC(OC(=O)[C@H](CO)c1ccccc1)C2` (some centres not stated), the “activity change, negative = viability loss” value is 23.4%.
As to `COc1cccc2cc(-c3nc(C4CCC(C(=O)O)CC4)n4ncnc(N)c34)[nH]c12` (configuration not stated), the Potency is 4.85 µM (active).
With `Nc1ccc(-c2ccc3ncc4ccc(=O)n(-c5cccc(C(F)(F)F)c5)c4c3c2)cn1`, the Potency is 0.385 µM (active).
On to `CNC(=O)c1ccccc1Sc1ccc2c(/C=C/c3ccccn3)n[nH]c2c1`, for which the Potency was 3.06 µM (active).
Consider `Cc1nc(N)nc(N)c1-c1ccc(Cl)c(Cl)c1`, for which the Potency is 3.06 µM (active).
On to `CC(=O)Nc1cccc(-n2c(=O)n(C3CC3)c(=O)c3c(Nc4ccc(I)cc4F)n(C)c(=O)c(C)c32)c1`, for which the “activity change, negative = viability loss” value was -19.4%.
Consider `NC(=O)c1cccc2cn(-c3ccc([C@@H]4CCCNC4)cc3)nc12`, for which the “activity change, negative = viability loss” value is -7.4%.
For the compound `O=c1[nH]c(=O)n([C@H]2C[C@H](O)[C@@H](CO)O2)cc1F`, the Potency was 2.43 µM (active).
On the same count and under the same terms, the figure for `C#C[C@]1(O)CC[C@H]2[C@@H]3CCC4=CC(=O)CC[C@@H]4[C@H]3CC[C@@]21CC` is 3.85 µM (active); for `O=C(O)C1(Cc2cccc(Nc3nccs3)n2)CCC(Oc2cccc(Cl)c2F)CC1` (configuration not stated) it is 1.22 µM (active).
In the case of `Nc1nc(Cl)nc2c1ncn2C1OC(CO)C(O)C1F` (configuration not stated), the “activity change, negative = viability loss” value is -14.4%.
Take `C[C@]12CCC(=O)C=C1CC[C@@H]1[C@@H]2[C@@H](O)C[C@@]2(C)[C@H]1CC[C@]2(O)C(=O)CO`: the “activity change, negative = viability loss” value was -2.25%.
Take `C[C@]12CCC(=O)C=C1[C@@H]1C[C@@H]1[C@H]1[C@@H]3[C@@H]4C[C@@H]4[C@@]4(CCC(=O)O4)[C@@]3(C)CC[C@@H]12`: the Potency is 4.85 µM (active).
As for `Cc1cnc(Nc2cccc(CN3CCOCC3)c2)nc1Nc1cccc(S(=O)(=O)NC(C)(C)C)c1`, the Potency is 1.72 µM (active).
For the compound `CN[C@@H](C)C(=O)N[C@H]1CN(C(=O)CC(C)C)CC[C@H]2CC[C@@H](C(=O)NC(c3ccccc3)c3ccccc3)N2C1=O`, the “activity change, negative = viability loss” value was -6.64%.
In the case of `CC1=C(CO)C(=O)O[C@@H]([C@@H](C)[C@H]2CC[C@H]3[C@@H]4C[C@H]5O[C@]56[C@@H](O)C=CC(=O)[C@]6(C)[C@H]4CC[C@]23C)C1`, the Potency is 2.11 µM (active).
`Nc1ccc(C(=O)Nc2cccc(-c3nc(N4CCOCC4)c4oc5ncccc5c4n3)c2)cn1`: the Potency is 7.69 µM (active).
For the compound `Nc1nccc(Oc2ccc(NC(=O)c3c[nH]cc(-c4ccc(F)cc4)c3=O)cc2F)c1Cl`, the Potency is 6.85 µM (active).
As for `Cc1c2oc3c(C)ccc(C(=O)N[C@@H]4C(=O)N[C@H](C(C)C)C(=O)N5CCC[C@H]5C(=O)N(C)CC(=O)N(C)[C@@H](C(C)C)C(=O)O[C@@H]4C)c3nc-2c(C(=O)N[C@@H]2C(=O)N[C@H](C(C)C)C(=O)N3CCC[C@H]3C(=O)N(C)CC(=O)N(C)[C@@H](C(C)C)C(=O)O[C@@H]2C)c(N)c1=O` (I: T[dV]P[Sar][NMeV] / II: T[dV]P[Sar][NMeV]; ester I:1-I:C, II:1-II:C; linker I:N-II:N via Actinocin(9to1)), the Potency is 0.863 µM (active).
In the case of `NS(=O)(=O)c1ccc(Nc2nc(OCC3CCCCC3)c3[nH]cnc3n2)cc1`, the Potency was 24.3 µM (active).
Consider `Cc1ccc(C(=O)Nc2ccc(CN3CCN(C)CC3)c(C(F)(F)F)c2)cc1C#Cc1cnc2cccnn12`, for which the Potency was 1.72 µM (active).
With `Cc1cnc(Nc2ccc(F)cc2Cl)nc1-c1c[nH]c(C(=O)NC(CO)c2cccc(Cl)c2)c1` (configuration not stated), the Potency was 9.68 µM (active).
As to `CN(C)C/C=C/C(=O)Nc1cc2c(Nc3ccc(F)c(Cl)c3)ncnc2cc1OC1CCOC1` (configuration not stated), the Potency was 24.3 µM (active).
The same measure, in the same setting: the value for `COc1cccc2c1C(=O)c1c(O)c3c(c(O)c1C2=O)C[C@@](O)(C(=O)CO)C[C@@H]3O[C@H]1C[C@H](N)[C@H](O[C@@H]2CCCCO2)[C@H](C)O1` was 12.2 µM (active); that for `COc1cc2c(NC3CCN(C(C)C)CC3)nc(C3CCCCC3)nc2cc1OCCCN1CCCC1` was 15.3 µM (active).
As for `NCCOc1cc(C(=O)Nc2cc(OCCN)c3ccccc3n2)nc(C(=O)Nc2cc(OCCN)c3ccccc3n2)c1`, the Potency was 19.3 µM (active).
The same measure, in the same setting: the value for `CC[C@@]1(O)C(=O)OCc2c1cc1n(c2=O)Cc2cc3cc(O)ccc3nc2-1` was 0.968 µM (active); that for `COc1cccc2c1C(=O)c1c(O)c3c(c(O)c1C2=O)C[C@@](O)(C(=O)CO)C[C@@H]3O[C@H]1C[C@H](N)[C@H](O)[C@H](C)O1` was 6.85 µM (active).
With `O=C1Cc2cc(CCN3CCN(c4nsc5ccccc45)CC3)c(Cl)cc2N1`, the “activity change, negative = viability loss” value is -11%.
Take `CCOc1cc2ncc(C#N)c(Nc3ccc(F)c(Cl)c3)c2cc1NC(=O)/C=C/CN(C)C`: the Potency is 24.3 µM (active).
For the compound `Cc1nc(NC(=O)N2CCCC2C(N)=O)sc1-c1ccnc(C(C)(C)C(F)(F)F)c1` (configuration not stated), the Potency is 19.3 µM (active).
Take `COc1cc(Nc2ncc3c(n2)-c2ccc(Cl)cc2C(c2c(F)cccc2OC)=NC3)ccc1C(=O)O`: the Potency was 0.685 µM (active).
With `O=C1c2c(O)ccc(O)c2C(=O)c2c(NCCNCCO)ccc(NCCNCCO)c21`, the Potency was 2.43 µM (active).
